From the supplement of paper PMC10127200 come the findings set out here.

Where a name gives a salt, the structure may show the parent alone.

For this experiment, the system named is 786-O. Briefly: Euclidean distance of Cell Painting phenotypic profile (signed KS, 77 features) to DMSO centroid (dimensionless distance); 5 or 10 uM (library dependent); higher = stronger phenotypic change vs DMSO (phenoactivity). The note with it: 48 h. Summed up: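 Stained cells were imaged confocally at 20X with 9 fields per well, after 48 h of exposure to library compounds at 10 or 5 uM (set by library; 0.1% DMSO final). The cells were five cancer lines and a healthy fibroblast line. From the images, Harmony extracted 77 features, each expressed as a signed Kolmogorov-Smirnov statistic relative to same-plate vehicle wells. Phenoactivity is measured as Euclidean distance to the median vehicle profile, using plate-position-corrected, correlation-weighted profiles averaged across replicates at the top dose.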
For `CN(C)CCCOc1nn(Cc2ccccc2)c2ccccc12` [Benzydamine HCl], the Euclidean distance worked out at 1.26.

As for `CC(=O)NCCCS(=O)(=O)O` [Acamprosate Calcium], the Euclidean distance is 0.651.

On to `CNC(=O)c1cc(Oc2ccc(NC(=O)Nc3ccc(Cl)c(C(F)(F)F)c3)cc2)ccn1` [Sorafenib], for which the Euclidean distance was 2.08.

The molecule `C#Cc1cccc(Nc2ncnc3cc4c(cc23)OCCOCCOCCO4)c1` [Icotinib] displayed an Euclidean distance of 1.83.

Molecule `Cc1cc([C@@H](C)Nc2ccccc2C(=O)O)c2nc(N3CCOCC3)cc(=O)n2c1` yielded an Euclidean distance of 1.

Molecule `CO/N=C(\C(=O)N[C@@H]1C(=O)N2C(C(=O)OCOC(=O)C(C)(C)C)=C(/C=C\c3scnc3C)CS[C@H]12)c1csc(N)n1` [Cefditoren Pivoxil] came in with an Euclidean distance of 1.06.

`CC[C@@H](C)Nc1cc(C(=O)N[C@H]2C[C@H]3CC[C@@H](C2)N3c2ccc(C(=O)C3CC3)cn2)c(C)cc1C(N)=O` registered an Euclidean distance of 3.1.

`CC(C)NCC(O)COc1ccc(CCOCC2CC2)cc1` (stereo not given) [Betaxolol] came in with an Euclidean distance of 0.891.

The molecule `COc1cc2c(cc1OC)[C@@H](Cc1cc(OC)c(OC)c(OC)c1)[N+](C)(CCCOC(=O)CC/C=C/CCC(=O)OCCC[N+]1(C)CCc3cc(OC)c(OC)cc3[C@H]1Cc1cc(OC)c(OC)c(OC)c1)CC2` (stereo not given in full) [Mivacurium chloride] registered an Euclidean distance of 0.861.

In turn, `O=C(CCc1ccc(O)cc1)c1c(O)cc(O)cc1O[C@@H]1O[C@H](CO)[C@@H](O)[C@H](O)[C@H]1O` [Phlorizin] came in with an Euclidean distance of 0.911.

In turn, `Nc1nc2c(ncn2COCCO)c(=O)[nH]1` [Aciclovir] yielded an Euclidean distance of 1.1.

As for `CCCCC(O)c1ccccc1` (stereo not given) [Fenipentol], the Euclidean distance turned out to be 1.46.

Take `COc1ccc(CCc2nc3cc(-c4c(C)noc4C)ccc3n2C[C@H](C)N2CCOCC2)cc1Cl`: the Euclidean distance stood at 2.58.

As for `CCCC(=O)Nc1ccc(OCC(O)CNC(C)C)c(C(C)=O)c1` (stereo not given) [Acebutolol HCl], the Euclidean distance was 0.96.

Consider `CCn1c(N)c(C(=O)NC)c(=O)c2ccc(C#CC(C)(O)COC)nc21` (stereo not given), for which the Euclidean distance amounted to 0.634.

As for `Cc1onc(-c2c(F)cccc2Cl)c1C(=O)N[C@@H]1C(=O)N2[C@@H]1SC(C)(C)[C@@H]2C(=O)O` [Flucloxacillin sodium], the Euclidean distance is 1.14.

On to `CCCC(=O)O[C@]1(C(=O)COC(C)=O)CC[C@H]2[C@@H]3C[C@H](F)C4=CC(=O)C=C[C@]4(C)[C@@]3(F)[C@@H](O)C[C@@]21C` [Difluprednate], for which the Euclidean distance turned out to be 1.73.

The molecule `C=CC(=O)N1CCC([C@@H]2CCNc3c(C(N)=O)c(-c4ccc(Oc5ccccc5)cc4)nn32)CC1` [Zanubrutinib (BGB-3111)] returned an Euclidean distance of 1.58.

In turn, `Cc1cccc(Nc2ccccc2C(=O)O)c1C` [Mefenamic Acid] registered an Euclidean distance of 0.733.

In the case of `CN1CCN(c2cc3c(cc2F)c(=O)c(C(=O)O)cn3-c2ccc(F)cc2)CC1` [Difloxacin hydrochloride], the Euclidean distance came out at 1.51.

`COc1cc(OC)c(C(=O)CCCN2CCCC2)c(OC)c1` [Buflomedil HCl] displayed an Euclidean distance of 1.46.

The molecule `O=c1c(O)c(-c2ccc(O)cc2)oc2cc(O)cc(O)c12` [Kaempferol] registered an Euclidean distance of 1.49.

In the case of `O=C(O)[C@H](O)Cc1ccc(O)c(O)c1` [Danshensu], the Euclidean distance was found to be 1.51.

With `CC(C)Cn1cnc2c(N)nc3ccccc3c21` [Imiquimod], the Euclidean distance was 0.967.

`CN(C)CCC(c1ccc(Br)cc1)c1ccccn1` (stereo not given) [Brompheniramine hydrogen maleate] yielded an Euclidean distance of 1.21.

In the case of `CC1=C(/C=C/C(C)=C/C=C/C(C)=C/C(=O)Nc2ccc(O)cc2)C(C)(C)CCC1` [Fenretinide], the Euclidean distance amounted to 2.9.

Take `CC(=O)OCC(=O)[C@H]1CC[C@H]2[C@@H]3CCC4=CC(=O)CC[C@]4(C)[C@H]3CC[C@]12C` [Deoxycorticosterone acetate]: the Euclidean distance came to 0.997.

The molecule `CCCCc1oc2ccccc2c1C(=O)c1cc(I)c(OCCN(CC)CC)c(I)c1` [Amiodarone HCl] displayed an Euclidean distance of 1.56.

In turn, `Cc1cc(C#N)cc(C)c1Oc1nc(Nc2ccc(C#N)cc2)nc(N)c1Br` [Etravirine (TMC125)] registered an Euclidean distance of 1.93.

In the case of `Cc1c(C(=O)NN2CCCCC2)nn(-c2ccc(Cl)cc2Cl)c1-c1ccc(I)cc1`, the Euclidean distance was found to be 1.16.

With `OC(c1cc(C(F)(F)F)nc2c(C(F)(F)F)cccc12)C1CCCCN1` (stereo not given) [Mefloquine HCl], the Euclidean distance was 2.22.

With `Nc1ccn([C@@H]2O[C@H](CO)[C@@H](O)[C@@H]2O)c(=O)n1` [Cytarabine], the Euclidean distance amounted to 3.08.

As for `Cc1cc(O)c(C(=O)N[C@@H](C(=O)N[C@@H]2C(=O)N3C(C(=O)O)=C(CSc4nnnn4C)CS[C@H]23)c2ccc(O)cc2)cn1` [Cefpiramide sodium], the Euclidean distance was 0.849.

Regarding `CC/C(=C(\c1ccc(O)cc1)c1ccc(OCCNC)cc1)c1ccccc1` [Endoxifen HCl], the Euclidean distance amounted to 4.21.

The molecule `CNC[C@H](O)c1cccc(O)c1` [Phenylephrine HCl] had an Euclidean distance of 1.46.

Take `COc1cc2c(cc1OC)C(=O)C(CC1CCN(Cc3ccccc3)CC1)C2` (stereo not given) [Donepezil]: the Euclidean distance stood at 0.813.

For `COc1ccc(-c2nc(N3CCOCC3)c3sc(CN(C)c4ncc(C(=O)NO)cn4)cc3n2)cn1`, the Euclidean distance is 3.46.

On to `CCCc1nc(C(C)(C)O)c(C(=O)O)n1Cc1ccc(-c2ccccc2-c2nnn[nH]2)cc1` [Olmesartan], for which the Euclidean distance is 1.21.

As to `O=C1C[C@@H](c2ccc(O)cc2)Oc2cc(O)cc(O)c21` [Naringenin], the Euclidean distance amounted to 0.882.

In the case of `CC[C@@]1(O)C(=O)OCc2c1cc1n(c2=O)Cc2cc3c(CN(C)C)c(O)ccc3nc2-1` [Topotecan], the Euclidean distance was determined as 3.37.
